Results filed as inconclusive are left out. A call without a number means that no potency is given here. Calls of active or inactive are those of the source. Calls follow the shape of the dose curve; as a rule, active = well fitted inhibition curve with a large enough effect; inconclusive = small, poorly fitted or top-dose-only effect, or effect the other way; inactive = flat fitted curve, though single readings scatter.
Potency is read from the fitted curve at half-maximal effect.

Ubiquitin carboxyl-terminal hydrolase 2 (Homo sapiens), sequence (O75604 whole entry, looked up): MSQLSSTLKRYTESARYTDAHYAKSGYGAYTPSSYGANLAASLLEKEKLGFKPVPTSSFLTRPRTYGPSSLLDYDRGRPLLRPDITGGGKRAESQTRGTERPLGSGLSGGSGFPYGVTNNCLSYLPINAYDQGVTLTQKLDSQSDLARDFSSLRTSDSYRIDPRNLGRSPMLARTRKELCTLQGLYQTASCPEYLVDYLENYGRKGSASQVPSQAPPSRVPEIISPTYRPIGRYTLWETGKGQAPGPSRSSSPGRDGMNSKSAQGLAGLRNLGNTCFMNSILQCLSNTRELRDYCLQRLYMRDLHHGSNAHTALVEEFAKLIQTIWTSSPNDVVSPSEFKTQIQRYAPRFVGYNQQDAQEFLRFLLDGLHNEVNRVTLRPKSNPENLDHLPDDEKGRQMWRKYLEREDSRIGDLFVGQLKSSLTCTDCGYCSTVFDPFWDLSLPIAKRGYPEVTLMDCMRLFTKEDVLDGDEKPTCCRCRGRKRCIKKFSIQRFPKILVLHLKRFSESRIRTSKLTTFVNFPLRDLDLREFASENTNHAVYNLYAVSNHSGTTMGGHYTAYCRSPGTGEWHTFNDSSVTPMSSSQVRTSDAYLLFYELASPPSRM

In the test the target is Ubiquitin carboxyl-terminal hydrolase 2 (Homo sapiens) (UniProt O75604). As to the kind of experiment: Ub-rhodamine 110 based assay for inhibitors Ubiquitin-specific Protease USP2a. Also: nearly all actives have a fitted effect of over 50% in size. The following applies: USP2a Ub-rhodamine110 cleavage, fluorescence; series mostly up to 38.3 µM. Put shortly:
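Kinetic fluorescence (485/531 nm) read each minute over 7 min after adding Ub-Rhod110 (150 nM final) to USP2a (5 nM final). The enzyme had 30 min RT exposure to compounds beforehand in Tris pH 8.0 buffer with CaCl2, CHAPS and beta-ME.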
For the compound `O=C(CCc1nc(-c2ccccc2F)no1)NC1CCCCCC1`, the Potency entry was “inactive”. Take `CCCCCCCCCCOC(=O)Cn1c(COc2ccccc2)[n+](C)c2ccccc21`: the Potency result was “inactive”. For the compound `CCOc1ccc(NC(=O)N(CCCN2CCOCC2)Cc2cccnc2)cc1`, the Potency entry was “inactive”. As for `CC(C)CC(c1nnnn1CC1CCCO1)N1CCN(c2nc3ccccc3s2)CC1` (centres undefined), the Potency result is “inactive”.

As for `CC(=O)O[C@H]1[C@H](O)[C@H](Oc2c(O)c(C)c3c4c2[C@@H](C)CC[C@@H]4[C@@H](C)C[C@H]3C=C(C)C)O[C@@H](C)[C@H]1O`, the Potency result is “inactive”. The same measure for `O=C(CNC(=O)c1ccco1)Nc1ccc(S(=O)(=O)N2CCCC2)cc1`: “inactive”; for `Cc1ccc(C(=O)COC(=O)CNC(=O)CN2C(=O)c3ccccc3C2=O)cc1`: “inactive”; for `N#CCc1ccc(NC(=O)/C=C/c2ccc([N+](=O)[O-])o2)cc1`: 10 µM (active). With `COC(=O)[C@@]12CCCCN1[C@H](c1ccc(-c3ccc(Cl)c(Cl)c3)cc1)[C@H]1C(=O)N(C)C(=O)[C@H]12`, the Potency entry was “inactive”.

Regarding `COc1cc(C)c(S(=O)(=O)NCc2ccc3c(c2)OCO3)cc1C`, the Potency result was “inactive”.

On to `CCOc1ccc(Cn2nnc(C(=O)NCc3ccccc3)c2N)cc1`, for which the Potency entry is “inactive”.

Regarding `COc1ccccc1C(=O)N1CCN=C1SC`, the Potency entry was “inactive”.

For the compound `CC1=CC(C)(C)N(C(=O)c2ccccc2)c2ccccc21`, the Potency result was “inactive”.

As to `CCOc1ccc2[nH]c(=O)c(CN(Cc3cccs3)Cc3nnnn3C(C)(C)CC)cc2c1`, the Potency result was “inactive”.

With `Cn1c(=O)c2c(nc(CN3CCN(C(=O)c4ccco4)CC3)n2CCCc2ccccc2)n(C)c1=O`, the Potency result was “inactive”. The same measure for `COC(=O)c1c(N2C(=O)CCC2=O)sc2c1CCCC2`: “inactive”; for `Cc1ccc(C2=N/C(=C\c3c(C)nn(-c4ccccc4)c3N3CCCC3)C(=O)O2)cc1`: “inactive”; for `CCOC(=O)c1[nH]c2ccc(OC)cc2c1NC(=O)CCN1CCC(C)CC1`: “inactive”. As to `Cc1ccc(N(CC(=O)Nc2ccc(S(=O)(=O)N3CCOCC3)cc2)S(C)(=O)=O)cc1C`, the Potency result was “inactive”. The same measure for `COc1ccc(/C=C2/SC(=S)N(c3ccc(S(=O)(=O)Nc4nccs4)cc3)C2=O)cc1`: 3.16 µM (active). The same measure for `COc1ccc(-n2c(=S)[nH]c3cc(C(=O)Nc4cc(OC)c(OC)c(OC)c4)ccc3c2=O)c(OC)c1`: “inactive”; for `O=C(O)CCn1c(C2CCCCC2)nc2ccccc21`: “inactive”; for `Cc1ccccc1NC(=O)CSc1nnc(-c2ccco2)c(-c2ccco2)n1`: 10 µM (active).

`CCCNC(=O)NCc1ccc(N2CCCC2=O)cc1`: the Potency result was “inactive”. The same measure for `C#CCOCCOCCOCCNc1nc(N2CCN(C(=O)CCCCCCCCCCNC(=O)Cn3cc(CCCCCN)nn3)CC2)nc(N2CCN(C(=O)CCCCCCCCCCNC(=O)[C@H]([C@@H](C)CC)n3cc(CCCCCN)nn3)CC2)n1`: “inactive”. Turning to `O=C(c1ccccc1N(Cc1ccccc1)S(=O)(=O)c1ccccc1)N1CCOCC1`, the Potency result is “inactive”. As for `Oc1c(Cl)cc(Cl)c(Cl)c1Cc1c(O)c(Cl)cc(Cl)c1Cl`, the Potency is 3.16 µM (active). In the case of `C=CCOc1cccc(C2C(C(=O)c3ccco3)=C(O)C(=O)N2CCN(CC)CC)c1` (centres undefined), the Potency result was “inactive”. The entry for `CCOC(=O)c1sc(NC(=O)Nc2ccccc2)cc1C` is “inactive”; for `Cc1noc(C)c1NC(=O)Nc1ccc2c(c1)C(=O)N([C@H](C)CO)C[C@H](C)[C@@H](CN(C)S(=O)(=O)c1ccccc1)O2` it is “inactive”. In the case of `CCCOc1ccc(/C=C2\SC(=S)N(CC3CCCO3)C2=O)cc1` (centres undefined), the Potency result was “inactive”.

In the case of `COc1ccc(S(=O)(=O)N2CCCC2C(=O)NCc2cccs2)cc1` (centres undefined), the Potency entry was “inactive”. The same measure for `Cc1cccc(Nc2nc(NCc3ccco3)c3ccccc3n2)c1`: “inactive”; for `Cc1c2c(=O)n(-c3nc4ccccc4s3)nc-2cc(O)n1Cc1ccccc1`: 6.31 µM (active); for `O=C(Nc1ccc(N2CCCC2)cc1)c1ccc(Br)cc1`: 8.91 µM (active).

As to `Cc1cccc(C)c1-n1cccc1/C=C1\SC(=S)N(c2cccc(C(=O)O)c2)C1=O`, the Potency is 7.94 µM (active). The entry for `COc1ccc(CN(Cc2cc3cc(C)ccc3[nH]c2=O)C(=O)N(C)C)cc1` is “inactive”; for `CCOc1cc(N2CCOCC2)c(OCC)cc1NC(=O)Cc1cn2ccsc2n1` it is “inactive”. The same measure for `O=C(CCSCc1ccc(Cl)cc1)NCCc1ccccc1`: “inactive”.

The values are drawn from PubChem BioAssay AID493170 (National Center for Advancing Translational Sciences (NCATS), 2011).
